In the library only some 3.5% were active in any assay of this set; here they are far more common.
rCAG binder = r(CAG) repeat RNA binding; inhibition, % at 3 µM; TO-PRO-1 dye displacement fluorescence; hit rate 1.3% among 370,000;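 active = inhibition above the plate cutoff, the mean of all test compounds on that plate plus 3 SD, cut at about 35% in these data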;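 note: 0% = DMSO alone and 100% = 100 µM mitoxantrone as full dye displacement; higher means more dye released from RNA so lower well fluorescence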
DNMT1 inh = inhibitors of human DNMT1. P26358. DNMT1 molecular beacon, Hinp1I cleavage, fluorescence. inhibition (reported as % activation of signal), % at 10 µM. hit rate 0.83% among 360,000; in the data active = inhibition above about 50%
LEDGF integ inh = blocks HIV-1 LEDGF/p75-dependent DNA integration; TR-FRET IN-LEDGF/p75 DNA integration, Eu/Cy5; inhibition, % at 3.7 µM; hit rate 0.64% among 370,000;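 active = inhibition above the screen-wide mean plus 3 SD, cut at about 13% in these data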;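 note: signal is the Cy5 over europium emission ratio at 671 and 618 nm; 0% = plate median of compound wells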
UHRF1 MBD2 ctr = human UHRF1 methylated DNA binding inhibitors | UHRF1 binding to methylated oligo, TR-FRET | inhibition, % at 4.4 µM | hit rate 0.75% among 370,000;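 note: UHRF1 SRA domain binding a hemimethylated CpG hairpin DNA probe; 0% = median of test compound wells and 100% = reference inhibitor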
Target sequence (Q96T88 whole entry, looked up, the tested form may be a part): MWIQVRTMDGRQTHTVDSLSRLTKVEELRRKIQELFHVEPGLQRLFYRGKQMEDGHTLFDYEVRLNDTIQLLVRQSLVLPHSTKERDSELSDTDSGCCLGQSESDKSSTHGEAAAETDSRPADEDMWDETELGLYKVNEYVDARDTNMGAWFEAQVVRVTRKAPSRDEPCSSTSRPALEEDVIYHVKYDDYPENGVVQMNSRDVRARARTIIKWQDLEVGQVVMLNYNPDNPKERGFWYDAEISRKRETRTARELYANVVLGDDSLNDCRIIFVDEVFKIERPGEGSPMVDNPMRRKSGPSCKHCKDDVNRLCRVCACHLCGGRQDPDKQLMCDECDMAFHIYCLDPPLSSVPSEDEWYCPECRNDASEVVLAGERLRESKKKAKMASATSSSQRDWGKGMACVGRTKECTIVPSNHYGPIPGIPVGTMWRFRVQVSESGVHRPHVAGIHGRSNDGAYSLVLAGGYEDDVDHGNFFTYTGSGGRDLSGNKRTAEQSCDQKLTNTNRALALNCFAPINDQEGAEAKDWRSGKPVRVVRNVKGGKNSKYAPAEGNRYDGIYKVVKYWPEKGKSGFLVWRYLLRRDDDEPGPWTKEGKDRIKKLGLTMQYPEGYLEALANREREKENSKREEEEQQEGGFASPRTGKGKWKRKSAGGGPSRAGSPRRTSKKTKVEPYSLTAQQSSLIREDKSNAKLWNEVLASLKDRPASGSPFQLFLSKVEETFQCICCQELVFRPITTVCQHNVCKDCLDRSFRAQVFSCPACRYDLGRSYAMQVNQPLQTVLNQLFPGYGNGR
PG9 binder = PG9 antibody binding by small molecule; TR-FRET gp120-PG9 antibody binding; inhibition, % at 6.7 µM; hit rate 0.43% among 360,000; AID 624416; in the data active = inhibition above about 8.5%
MBD2 inh = MBD2-methylated oligo binding inhibition. hit rate 0.31% among 370,000. AID 686964. Q9UBB5. TR-FRET, MBD2 binding to methylated oligonucleotide. inhibition, % at 4.4 µM; in the data active = inhibition above about 13%
UHRF1 ctr MBD2 = inhibits human UHRF1 binding to methylated oligonucleotide, MBD2 counter-screen; shares compounds with MBD2 inh; TR-FRET; inhibition, % at 4.4 µM; hit rate 25% among 1,000;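 note: UHRF1 SRA domain binding a labeled hemimethylated CpG hairpin DNA; 0% = vehicle only and 100% = reference inhibitor with vehicle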
MBD2 confirm = confirmation of human MBD2-DBD methylated oligonucleotide binding inhibitors | shares compounds with MBD2 inh | TR-FRET MBD2-DBD binding to methylated oligonucleotide | inhibition, % at 4.4 µM | hit rate 26% among 1,000; in the data active = inhibition above about 14%
* = called active by the depositor; / = no result shown. Cut-off read from the data, not from the text of the source, unless noted: active = inhibition above about 21%; inactive = the rest.

SMILES	rCAG binder	DNMT1 inh	LEDGF integ inh	UHRF1 MBD2 ctr	PG9 binder	MBD2 inh	UHRF1 ctr MBD2	MBD2 confirm
O=C(CSc1nnc(-c2ccccc2)n1Cc1ccco1)Nc1ccc(S(=O)(=O)N2CCCC2)cc1	6.0	-5.0	-3.8	7.2	1.7	8.7	/	/
COc1ccc(OCc2nnc(SCC(=O)Nc3cccc(C(C)=O)c3)o2)cc1	3.5	-3.0	-1.3	0.0	1.3	2.5	/	/
O=C(O)C1C2C=CC(C2)C1C(=O)Nc1ccc2c(c1)OCCO2 (configuration not stated)	/	-3.1	/	/	/	/	/	/
COc1ccccc1NC(=O)c1ccccc1NS(C)(=O)=O	8.1	4.1	-1.0	-0.8	-4.7	-0.4	/	/
CC(C)[C@H](NS(=O)(=O)c1ccc2c(c1)OCCO2)C(=O)OCC(=O)Nc1ccccc1	2.0	-2.8	8.6	28.3*	1.2	18.9*	9.1	0.6
CCC(C)CNC(=O)CN1C(=O)C2CCCCN2C(=O)c2ccccc21 (configuration not stated)	-0.6	/	0.6	0.4	/	-3.1	/	/
N#CCC(=O)Nc1ccc(C(=O)OCC(=O)c2ccc3c(c2)NC(=O)CO3)cc1	19.1	-4.9	-1.6	14.1	4.6	14.0*	17.0	13.3*
Cc1ccccc1NC(=O)Nc1nc(C(N)Cc2ccccc2)cs1 (configuration not stated)	18.2	-8.3	6.4	-3.5	-0.8	-0.1	/	/
CC(C)(C)C(=O)Nc1cc(S(=O)(=O)N2CCCCC2)ccc1N1CCCCC1	1.3	-2.5	-1.5	20.6	-3.3	14.2*	5.6	2.8
CCc1ccc(/C=C2\SC(=S)N(CCCC(=O)Nc3cc(C)on3)C2=O)cc1	4.1	11.5	-1.1	-1.4	-0.5	14.7*	2.7	1.8
CS(=O)(=O)Nc1ccc(C(=O)Nc2ccc(S(=O)(=O)Nc3nccs3)cc2)cc1	7.3	5.4	-3.2	4.1	-1.5	1.8	/	/
CC(=O)NS(=O)(=O)c1ccc(NC(=O)c2cc(-c3cccs3)nc3ccccc23)cc1	14.5	3.1	0.5	-0.1	-0.4	-0.1	/	/
Cc1ccccc1-c1nc2c3ccccc3nc(=S)n2[nH]1	1.0	0.1	4.2	-1.0	3.4	0.4	/	/
Cc1ccnc(NC(=O)CCC(=O)N(CC(=O)NC(C)(C)C)c2ccc3c(c2)OCO3)c1	-2.1	5.4	-0.5	-0.2	-1.6	1.5	/	/
COc1ccc(CNC(=O)CCS(=O)(=O)c2ccc3c(c2)oc(=O)n3C)cc1	4.2	1.8	-0.9	1.5	0.6	39.2*	5.4	3.5
CCOC(=O)[C@]12CCC=C1N(Cc1ccco1)C(=O)[C@H](CC(=O)N1CCC(c3ccccc3)CC1)C2	17.8	/	-1.4	10.3	-2.2	15.1*	7.2	9.7
Cn1c(=O)c2[nH]c(SCC(=O)N3CCN(c4cccc(C(F)(F)F)c4)CC3)nc2n(C)c1=O	11.0	/	-0.2	0.0	/	0.4	/	/
Cc1cccc(C)c1OCC(=O)Nc1cccc(-c2nnc(-c3ccccc3)o2)c1	-1.0	-5.1	-2.1	1.4	-1.9	4.3	/	/
O=c1[nH]cnc2c1ncn2[C@H]1CC[C@@H](CO)O1	0.9	-1.0	2.8	22.7*	-1.7	38.0*	6.6	2.4
COc1ccc(C)cc1Nc1n[n+](-c2ccccc2)c(-c2ccc(OC)c(OC)c2OC)s1	2.2	-9.4	0.9	1.5	-0.1	-4.6	/	/
COc1ccccc1S(=O)(=O)N(C)C[C@H]1Oc2cc(C#CCC3CCCC3)ccc2S(=O)(=O)N([C@H](C)CO)C[C@H]1C	10.9	29.2	5.0	22.2*	-1.1	13.5*	10.4	8.8
CCN(CC)S(=O)(=O)c1ccc(N2CCOCC2)c(NC(=O)c2nn(C)c(=O)c3ccccc23)c1	0.7	17.3	-7.0	0.2	0.0	13.9*	7.1	4.9
CC(C)N(C(=O)C[n+]1ccc(/C=N/O)cc1)C(C)C	0.6	-0.7	1.2	-0.6	-0.2	1.0	/	/
O=C(Nc1c[nH]c(=O)[nH]c1=O)c1cc([N+](=O)[O-])cc([N+](=O)[O-])c1	0.5	-1.4	-0.2	-2.5	0.3	29.3*	0.1	4.2
COc1ccc(C2C3=C(CCCC3=O)NC3=C2C(=O)c2ccccc23)cc1 (configuration not stated)	11.4	-0.9	0.1	-5.5	-8.0	-12.7	/	/
SMILES	rCAG binder	DNMT1 inh	LEDGF integ inh	UHRF1 MBD2 ctr	PG9 binder	MBD2 inh	UHRF1 ctr MBD2	MBD2 confirm
Cc1cccc(Nc2nc(OCC#N)nc(N(C)C)n2)c1	1.8	0.5	-3.6	1.1	-0.6	0.7	/	/
CCCCC1(CC)COC(c2ccccc2)OC1 (configuration not stated)	0.4	3.9	1.0	1.1	0.7	3.4	/	/
C[C@H]1CN([C@@H](C)CO)C(=O)Cc2cc(NC(=O)C3CC3)ccc2O[C@H]1CN(C)Cc1ccc(Oc2ccccc2)cc1	0.4	-18.2	-0.5	1.9	2.0	16.6*	4.0	-0.4
CCn1cnc2cc(NC(=O)COc3ccc(C)cc3)ccc21	3.6	-6.0	-3.0	2.9	1.7	14.7*	3.3	3.7
O=C(NNC(=O)c1cccc2ccccc12)c1ccc(Cl)c(Cl)c1	0.7	-4.7	0.0	-2.5	-0.1	66.4*	1.7	0.2
CC(=O)Nc1cccc(C(=O)Nc2ccc(S(=O)(=O)N3CCCCC3)cc2)c1	3.5	-1.2	3.3	1.2	0.6	-1.1	/	/
Clc1ccc2c(c1)-c1ccccc1C1=NCCN12	7.3	50.9*	-5.2	-3.0	0.1	22.3*	2.3	42.1*
Cn1nc(-c2ccccc2)cc1NS(=O)(=O)c1ccccc1	4.6	1.6	1.5	0.1	-2.7	0.9	/	/
COc1cccc(NC(=O)CN(C)C(=O)c2cc3c(s2)CCC3)c1	29.6	/	9.4	55.3*	0.5	27.1*	30.4*	25.8*
Cc1cc(C(=O)N2CCOCC2)c(C)o1	-0.7	-3.0	2.4	21.7*	-0.7	15.4*	8.2	2.5
COc1cccc(C(=O)NC2CCCc3ccccc32)c1OC (configuration not stated)	-0.4	-4.1	0.7	1.0	-3.6	-6.1	/	/
N#Cc1c(NC(=O)CSc2ncccn2)oc(-c2ccccc2)c1-c1ccccc1	27.6	35.7	2.6	-2.6	-0.9	-3.9	/	/

From PubChem
